Compound activity deposited in PubChem BioAssay by National Center for Advancing Translational Sciences (NCATS).
Compounds with a hit are over-represented: about 21% of the library has one in this group of screens.
Pf growth 48h: inhibits P. falciparum growth in the first generation, 48 h; AID 504832; P. falciparum luciferase growth in erythrocytes, 48 h; Potency, µM (titrated, usually from 28.7 µM), for inactives: at the highest dose activity change, negative = inhibition, actives largely listed as inhibitors; hit rate 5.9% among 310,000; further: potency means the concentration at half of the fitted maximal effect; on the % scale 0 is the no-effect control and ±100 the full control effect
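Luminescence readout; reporter = integrated firefly luciferase in P. falciparum. RBC culture at 2% hematocrit, 0.1% parasitemia final, 37 C/5% CO2; decreased signal taken as growth inhibition.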
FBPA Giardia inh: blocks Giardia fructose-bisphosphate aldolase activity. A8B2U2. purified Giardia FBPA. Potency, µM (doses to about 59.6 µM), for the others: at the highest dose activity, negative = inhibition, most hits filed as inhibitors. hit rate 0.71% among 290,000. AID 2451; further: potency means the concentration at half of the fitted maximal effect; on the % scale 0 is the no-effect control and ±100 the full control effect; nearly all actives have a fitted effect of over 55% in size
Target sequence (A8B2U2 whole entry, looked up): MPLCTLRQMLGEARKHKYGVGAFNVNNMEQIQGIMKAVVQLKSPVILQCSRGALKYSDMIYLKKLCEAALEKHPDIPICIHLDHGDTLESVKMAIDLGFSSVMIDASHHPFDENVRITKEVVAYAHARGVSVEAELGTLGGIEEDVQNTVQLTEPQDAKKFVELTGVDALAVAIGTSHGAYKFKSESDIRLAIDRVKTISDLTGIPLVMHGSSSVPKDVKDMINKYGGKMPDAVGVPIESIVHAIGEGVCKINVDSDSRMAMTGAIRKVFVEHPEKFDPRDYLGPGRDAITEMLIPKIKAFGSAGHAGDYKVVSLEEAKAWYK
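Giardia FBPA (40 nM reagent) was preincubated 10 min at RT with compound (up to 57.5 uM final), then substrate plus GAPDH/TPI/NAD/arsenate coupling system with diaphorase/resazurin was added; resorufin fluorescence (525/598 nm) was read after 20 min.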
Cycloheximide cs: counter-screen hit for Shiga toxin inhibitors, cycloheximide | cell reporter, cycloheximide protein synthesis inhibition counterscreen | max response, % | hit rate 12% among 300,000 | AID 2314; in the data active means max response mostly above about 13%, no sharp cut-off; inactive means mostly below about 14%; further: read at 38.3 µM for the half of the compounds with a filed dose; 0% is about no effect
Shiga inhibitor: blocks Shiga toxin action in Vero cells; Vero cells, Shiga toxin protein synthesis inhibition reporter; inhibition, % at 38.7 µM; hit rate 9.2% among 290,000; AID 2315; in the data active means inhibition mostly above about 28%, no sharp cut-off; inactive means mostly below about 43%; further: 0% is about no effect
Pf growth 96h: inhibits malaria parasite growth, 96 h; hit rate 6.9% among 320,000; AID 504834; P. falciparum luciferase reporter growth, 96 h; Potency, µM (highest dose often 28.7 µM), inactives show at the highest dose activity change, negative = inhibition, actives largely listed as inhibitors; further: potency means the concentration at half of the fitted maximal effect; on the % scale 0 is the no-effect control and ±100 the full control effect
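Readout is luminescence from an integrated firefly luciferase in P. falciparum. Red cells, 2% hematocrit and 0.05% parasitemia final, were cultured with compound through two parasite generations (96 hours) at 37 C, 5% CO2.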
NS1 inh: inhibitors of influenza NS1 protein function; AID 2326; hit rate 0.4% among 270,000; Potency, µM (highest dose often 46.1 µM), inactives show top-dose activity, positive = more growth; calls by dose curve; further: potency means the concentration at half of the fitted maximal effect; actives are rising curves; nearly all actives have a fitted effect of over 50% in size
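Growth recovery, yeast-based: influenza A NS1 expressed in S. cerevisiae causes slow growth, and suppressors are detected by OD600. The parent strain without NS1 is used as positive control.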
The depositor's hits bear a star; i = inactive; ? = inconclusive; / = no result shown; + = active, no number; [ ] = dose if it differs, or a comment. Unless noted, the call rests on the fitted dose curve; in most records, active means well fitted curve in the direction sought with a large enough effect; inconclusive means small, poorly fitted or top-dose-only effect, or another doubt; inactive means no such curve, though single readings can be large; an effect the other way counts as inactive or inconclusive.

SMILES	Pf growth 48h	FBPA Giardia inh	Cycloheximide cs	Shiga inhibitor	Pf growth 96h	NS1 inh
Cc1cccc(-c2nc3cc(NC(=O)C4CCCO4)ccc3o2)c1 (stereo not given)	123%	1%	67*	+	-1%	-13%
COc1cc(Br)c(CCNC(=O)c2ccco2)cc1OC	5.2µM*	3%	-3	-5	?	0%
NC(=O)c1ccc(CN2CCc3ccccc3C2)cc1	0%	-9%	-3	-10	-26%	11%
Nc1ccc2oc(CCc3ccccc3)nc2c1	73%	?	48*	167*	44%	?
COc1cc([N+](=O)[O-])ccc1NC(=O)CN1CCOCC1	?	2%	0	18	40%	/
O=C(c1ccco1)N1N=C(c2cccs2)CC1c1ccccc1O (stereo not given)	8.3µM*	-13%	-1	-3	?	?
O=C(N/N=C/c1ccc(O)cc1)NC12CC3CC(CC(C3)C1)C2	-16%	-5%	10	-3	-19%	-11%
NC(=O)c1nsc(C(=O)N(Cc2ccco2)C(C(=O)NC2CCCC2)c2ccc(O)cc2)c1N (stereo not given)	?	0%	-5	3	-8%	4%
O=C(CSc1nnc(-c2ccccn2)o1)Nc1ccccc1Cl	106%	6%	33*	71*	-5%	11%
CC1CC(=O)C2=C(C1)OC(N)=C(C#N)C2c1coc2ccccc2c1=O (stereo not given)	3%	-5%	5	10	-18%	2%
CC(=O)Oc1ccc(N(C(C)=O)S(=O)(=O)c2ccc(C)cc2C)c2ccccc12	8.3µM*	2%	-1	-6	2.6µM*	5%
COc1ccc2[nH]cc(CCNc3ccnc(-c4ccc5c(c4)OCO5)n3)c2c1	/	-16%	/	/	/	/
COc1ccc(S(=O)(=O)NCC2CCCN(Cc3ccc(OC)cc3F)C2)cc1 (stereo not given)	9%	/	-2	-5	?	-4%
Cc1cc(C)c(S(=O)(=O)N2CCN(c3ccc([N+](=O)[O-])c(-n4nc(C)cc4C)c3)CC2)c(C)c1	4.1µM*	0%	8	-7	1.3µM*	9%
COc1ccc(-n2nc3cc(N)c(Br)cc3n2)cc1	205%	1%	30*	/	?	4%
CCOc1ccc(C(=O)NC2CCN(C(=O)Nc3ccc(F)cc3)CC2)cc1	-9%	-9%	-13	-8	?	-9%
O=Cc1c(NCc2ccccc2Cl)c2ccccc2[nH]c1=O	9%	-2%	-4	-8	?	-37%
C=CCNc1nc(Cl)nc(Nc2ccc([N+](=O)[O-])cc2)n1	16%	3%	-1	-7	2.3µM*	/
C=CCOc1ccc(C(c2c(C)n(C)n(-c3ccccc3)c2=O)c2c(C)n(C)n(-c3ccccc3)c2=O)cc1	12%[0.00184 µM]	17%	2	32	27%	-2%
Cn1c(CO)cnc1SCc1ccc(Cl)cc1	22%	-27%	20*	25	-4%	-7%
O=C(Nc1ccccc1N1CCOCC1)c1cccc([N+](=O)[O-])c1	27%	3%	-1	11	?	-16%
Cc1cc2nc(/C=C/c3nc4cc(C)c(C)cc4[nH]3)[nH]c2cc1C	0.47µM*	6%	4	2	0.33µM*	0%
CC(=O)N1c2ccc(S(=O)(=O)N3CCC(C(=O)Nc4ccccn4)CC3)cc2CC1C (stereo not given)	?	-2%	-4	13	5.9µM*	4%
CCOc1ccc2nc(NC(=O)CCn3cccc3)sc2c1	/	-2%	29*	86*	?	7%
O=c1[nH]c(=O)n(Cc2ccco2)c2c1C(C(F)(F)F)(C(F)(F)F)N=C(CCC1CCCCC1)N2	?	/	6	-19	?	16%
SMILES	Pf growth 48h	FBPA Giardia inh	Cycloheximide cs	Shiga inhibitor	Pf growth 96h	NS1 inh
O=C(NCc1ccccc1Cl)c1cccc(NC(=O)c2ccccc2)c1	-5%	-1%	0	-1	?	-3%
O=C(N/N=C/C=C\c1ccccc1[N+](=O)[O-])c1cccs1	17%	-11%	12	12	2.9µM*	-1%
Cc1csc(NC(=O)c2cccc(S(=O)(=O)N3CCN(C)CC3)c2)n1	-5%	-1%	5	21	4%	/
Cc1ccc(C(=O)NCCn2ccc3ccccc32)cc1[N+](=O)[O-]	22%	-8%	35*	80*	27%	/
Cc1ccc2nc(SCC(=O)N3c4ccccc4CC3C)c(C)cc2c1 (stereo not given)	/	0%	18	-4	?	7%
c1coc(-c2nnc(-c3cccs3)o2)c1	108%	9%	49*	81*	21%	-15%
CCOC(=O)c1c(-n2c(C)cc(C=C3C(=O)NC(=S)NC3=O)c2C)sc2c1CCCC2	12µM*	?	7	-1	12µM*	-19%
Cc1ccc(NC(=O)CNCc2cccs2)c(Br)c1	7%	?	35*	67*	7%	-8%
COc1cc2c(cc1OC)C1O[C@](CCCCN3C(=O)c4ccccc4C3=O)(C2)Oc2c1c(=O)oc1ccc(F)cc21	?	?	-4	i	-14%[5.75 µM]	30%
O=C(CSc1nc2ccc(Nc3nc(N4CCOCC4)nc(N4CCOCC4)n3)cc2s1)Nc1ccccc1F	?	/	1	-2	10µM*	12%
O=C(Nc1ccc(N2CCCC2)cc1)c1cccc(F)c1	-62%	-24%	54*	145*	-71%	-1%
Brc1ccc(-c2nnc(-c3ccco3)o2)cc1	122%	4%	47*	73*	372%	-65%
Cc1cc(C)c2nc(SCC(=O)Nc3cc(C)on3)c(C#N)cc2c1	-1%	4%	-2	-4	18%	0%
CC(C)(C)N(Cc1ccccc1)C(=O)c1cc2ccccc2o1	?	-2%	1	-10	16%	3%
Cc1ccc(C(=O)NCCc2nnc3ccc(SCC(=O)N4CCCC4)nn23)cc1	-22%	/	42*	53*	?	-5%
CC(OC(=O)Cn1cnc2c1c(=O)n(C)c(=O)n2C)C(=O)NC1(C#N)CCCCC1 (stereo not given)	2%	/	/	/	31%	/
CC(C)=N[C@H](C(=O)O)C(C)(C)S	/	/	/	/	/	-4%
COC(=O)[C@@H]1CC[C@H](C)[C@@H](c2ccc(C)cc2)N1C(=O)c1ccc(/C=N\O[C@@H](C)c2cn([C@H]3COC[C@H]3O)nn2)cc1	/	0%[12.9 µM]	/	/	/	/
COC(=O)C1=C(C(=O)OC)[C@@H]2Nc3ccccc3[C@@]23C[C@@H](C(=O)OC)N(C(=O)C2CCC2)C3=N1	/	1%[12.9 µM]	/	/	/	/
O=C(CN1C(=O)C(c2ccccc2)Oc2cccnc21)NCc1ccccc1F (stereo not given)	?	0%	17	9	9.3µM*	4%
CN1Cc2cccnc2N(C)Cc2cc(Cl)ccc21	-25%	-8%	-2	-4	-14%	3%
N#Cc1ccsc1NC(=O)c1ccc(Cl)c([N+](=O)[O-])c1	17%	1%	51*	99*	?	-66%
Cc1cc(Cl)cc2c(N=Nc3ccccc3C(=O)O)c(O)[nH]c12	?	-11%	7	13	5%	1%
O=C1CN(C(=O)/C=C/c2cc(Br)ccc2F)CCN1	20%	7%	-3	-7	8%	-4%
O=c1c2ccccc2ncn1-c1ccc([N+](=O)[O-])c(C(F)(F)F)c1	35%	2%	-2	2	17%	14%
Cc1cc(NC(=O)c2ccc([N+](=O)[O-])o2)ccc1NC(=O)c1ccco1	8.3µM*	9%	36*	97*	-35%[1.15 µM]	/
COc1cc(-c2cc(=O)c3ccccc3o2)ccc1O	54%	-3%	37*	61*	100%	-31%
